Test [1] in a line: ATG_CRE_CIS: Attagene CIS-FACTORIAL HepG2 Assay for human cAMP Responsive Element (CRE) binding protein 3 (AID 2282926). To be noted: HepG2 CRE cis-reporter, Attagene multiplexed mRNA; actives raise or lower the signal. In short, it runs like this:
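Capillary electrophoresis of 6-FAM-labelled, HpaI-digested PCR products quantified reporter transcripts. These came from HepG2 transiently transfected with cis-element reporters and exposed to test chemicals for 24 hours, with DMSO defining baseline activity.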

Test [2] addresses CCAAT/enhancer-binding protein beta (Homo sapiens) (UniProt P17676). As to the kind of experiment: ATG_C_EBP_CIS: Attagene CIS-FACTORIAL HepG2 Assay for human CCAAT/Enhancer Binding Protein (C/EBP) beta (AID 2282927). The note with it: HepG2 Attagene cis-factorial transcription factor reporter; actives raise or lower the signal. Summed up: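 Following a 24 h incubation with test chemical, transfected HepG2 cells yielded RNA whose reporter transcripts were quantified by RT-PCR and fluorescent capillary electrophoresis, with DMSO serving as baseline for bidirectional fitting.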

A short description of test [3]: ATG_CMV_CIS: Attagene CIS-FACTORIAL HepG2 Assay for human CMV (Internal Marker) (AID 2282928).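 Note: endpoint acts as a background internal control marker rather than a target.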 The note with it: HepG2 CMV promoter reporter, transcription factor profiling; actives raise or lower the signal. In short, it runs like this:
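Fluorescence intensity of RT-PCR-derived reporter fragments, resolved by capillary electrophoresis, gives the signal. HepG2 liver cells bearing transfected cis-element reporters were treated 24 h; activity in either direction was fit relative to DMSO-treated controls.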

Test [4] can be described thus: ATG_DR4_LXR_CIS: Attagene CIS-FACTORIAL HepG2 Assay for human Liver X Receptor (LXR), DR4 submotif (AID 2282929). To be noted: HepG2 Attagene DR4 cis-reporter, mRNA transcription; actives raise or lower the signal. In short, it runs like this: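 Cells were transfected with multiple reporter transcription units, exposed to chemicals for 24 hours, then lysed for RNA. Reporter mRNA induction was measured by RT-PCR with capillary electrophoresis detection and fitted in both directions relative to DMSO.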

The nature of test [5]: ATG_AP_1_CIS: Attagene CIS-FACTORIAL HepG2 Assay for human Activator Protein 1 (AP-1) (AID 2282931). The note with it: HepG2 Attagene cis-factorial AP-1 reporter mRNA; actives raise or lower the signal. Summed up: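 Endogenous transcription-factor activity in human HepG2 liver cells is read through a cis-promoter reporter transcript, sampled 24 h after dosing. Detection uses RT-PCR with capillary electrophoresis; values come from bidirectional fitting relative to DMSO.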

Test [6] is described as follows: ATG_AP_2_CIS: Attagene CIS-FACTORIAL HepG2 Assay for human Activator Protein 2 (AP-2) (AID 2282932). The note with it: HepG2 AP-2 cis-reporter, Attagene transcription factor profiling; actives raise or lower the signal. Summed up: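 Cells (HepG2) transfected with promoter-driven reporter constructs, treated 24 h. Total RNA reverse-transcribed, reporter cDNA PCR-amplified, FAM-labelled by primer extension, digested, resolved by capillary electrophoresis. Activity fitted both directions versus DMSO.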

A short description of test [7]: ATG_BRE_CIS: Attagene CIS-FACTORIAL HepG2 Assay for human Bone Morphogenetic Protein (BMP) Response Element (BRE) (AID 2282933). The note with it: HepG2 BMP response element reporter, Attagene transcription factor profiling; actives raise or lower the signal. Summed up:
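HepG2 cells transiently transfected with CIS reporter units (endogenous TF activity, BMP response element), dosed 24 h. Reporter mRNA quantified by RT-PCR, fluorescent labelling and capillary electrophoresis; bidirectional fit vs DMSO baseline.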

The target in test [8] is Transcription factor E2F1 (Homo sapiens) (UniProt Q01094). The test is described as follows: ATG_E2F_CIS: Attagene CIS-FACTORIAL HepG2 Assay for human E2F Transcription Factor 1 (AID 2282935). The note with it: HepG2 Attagene cis-reporter, E2F reporter RNA transcripts; actives raise or lower the signal. In short, it runs like this: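 First, HepG2 cells were transfected with reporter transcription units. Next, they were dosed for 24 h. Then RNA was isolated, converted to cDNA, PCR-amplified, FAM-labeled, HpaI-digested and analyzed by capillary electrophoresis.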

Test [9] can be described thus: ATG_E_Box_CIS: Attagene CIS-FACTORIAL HepG2 Assay for human Enhancer Box (E-box) (AID 2282936). To be noted: HepG2 E-box cis-reporter transcription, actives raise or lower the signal. Summed up:
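Endogenous transcription factor activity was sensed in human HepG2 liver cells through transfected cis-promoter reporter units. After 24 h of dosing, total RNA was reverse-transcribed and reporter cDNA resolved by capillary electrophoresis.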

Test [10] is described as follows: ATG_M_61_CIS: Attagene CIS-FACTORIAL HepG2 Assay for M61 Transcription Factor (Internal Marker) (AID 2282937). The note with it: HepG2 Attagene CIS-FACTORIAL M61 internal marker reporter; actives raise or lower the signal. In short, it runs like this:
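Cells were transfected with reporter units under cis-regulatory promoters, treated with chemicals for 24 h, then lysed for RNA. Reporter transcripts were quantified by RT-PCR and capillary electrophoresis, and activity was fitted bidirectionally against DMSO.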

A short description of test [11]: ATG_EGR_CIS: Attagene CIS-FACTORIAL HepG2 Assay for human Early Growth Response 1 (EGR1) (AID 2282938). To be noted: HepG2 Attagene CIS-FACTORIAL EGR reporter mRNA; actives raise or lower the signal. In short, it runs like this: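 Endogenous TF activity in HepG2 liver cells was gauged through cis-promoter reporter constructs transiently transfected. After 24 h dosing, reporter mRNA was quantified by RT-PCR and capillary electrophoresis, and curves fitted in both directions versus DMSO.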

Test [12] in a line: ATG_Ets_CIS: Attagene CIS-FACTORIAL HepG2 Assay for human Erythroblast Transformation Specific (ETS) (AID 2282941). To be noted: HepG2 ETS cis-reporter transcription, actives raise or lower the signal. In short, it runs like this: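 Multiplexed reporter transcript profiling: HepG2, 24 h treatment, total RNA to cDNA, PCR, 6-FAM labelling, HpaI cut, capillary electrophoresis. Gain- or loss-of-signal fitted against DMSO.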

The nature of test [13]: ATG_FoxO_CIS: Attagene CIS-FACTORIAL HepG2 Assay for human Forkhead box O (FoxO) (AID 2282943). The note with it: HepG2 Attagene cis-reporter, FoxO element, mRNA; actives raise or lower the signal. In short, it runs like this:
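Values reflect reporter mRNA induction or loss in HepG2 cells 24 h post-dosing, fitted bidirectionally with DMSO as negative control and baseline. Detection used RT-PCR and fluorescence capillary electrophoresis.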

Test [14] is described as follows: ATG_GATA_CIS: Attagene CIS-FACTORIAL HepG2 Assay for human GATA Binding Protein (AID 2282944). The note with it: HepG2 GATA cis-element reporter, Attagene multiplex mRNA; actives raise or lower the signal. In short, it runs like this: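 HepG2 cells transiently transfected with multiplexed cis-element reporter units measure endogenous GATA activity; after 24 h compound exposure, reporter mRNA quantified by RT-PCR and capillary electrophoresis. Changes fitted in both directions vs DMSO.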

The nature of test [15]: ATG_GLI_CIS: Attagene CIS-FACTORIAL HepG2 Assay for human Zinc Finger Protein GLI1 (AID 2282945). To be noted: HepG2, Attagene cis-factorial reporter mRNA, GLI element; actives raise or lower the signal. In short, it runs like this: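 HepG2 cells transiently transfected with cis-promoter multiplexed reporter units report endogenous transcription factor activity. After 24 h chemical exposure, reporter mRNA was quantified by RT-PCR, 6-FAM labelling, HpaI digestion and capillary electrophoresis, with bidirectional fitting against DMSO.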

Test [16] in a line: ATG_ISRE_CIS: Attagene CIS-FACTORIAL HepG2 Assay for human Interferon Regulatory Factor 1 (IRF1) binding to an Interferon-Stimulated Response Element (ISRE) (AID 2282948). The note with it: HepG2 ISRE cis-reporter (Attagene), mRNA transcription readout; actives raise or lower the signal. In short, it runs like this:
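Signal reflects induction or loss of ISRE-linked reporter mRNA in transiently transfected HepG2 cells after a 24 h treatment, detected by fluorescent RT-PCR fragments on capillary electrophoresis and normalised to DMSO.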

Test [17] can be described thus: ATG_M_32_CIS: Attagene CIS-FACTORIAL HepG2 Assay for M32 Transcription Factor (Internal Marker) (AID 2282949).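 Note: background control marker of the multiplexed CIS panel rather than a real target.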 The note with it: HepG2 Attagene cis-factorial M32 reporter, mRNA; actives raise or lower the signal. In short, it runs like this:
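HepG2 human liver cells transiently transfected with cis-promoter-driven multiple reporter transcription units, dosed 24 h. Reporter mRNA quantified by RT-PCR, FAM-labelled primer extension, HpaI digest and capillary electrophoresis; bidirectional fit versus DMSO baseline.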

A short description of test [18]: ATG_M_06_CIS: Attagene CIS-FACTORIAL HepG2 Assay for M06 Transcription Factor (Internal Marker) (AID 2282950). To be noted: HepG2 Attagene CIS-FACTORIAL M06 internal marker reporter; actives raise or lower the signal. In short, it runs like this:
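Internal background marker within multiplexed cis-reporter HepG2 system. Cells transiently transfected, dosed 24 h; reporter mRNA measured by RT-PCR, HpaI digestion and capillary electrophoresis. Bidirectional fit relative to DMSO.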

Test [19] concerns the target Paired box protein Pax-6 (Homo sapiens) (UniProt P26367). As to the kind of experiment: ATG_Pax6_CIS: Attagene CIS-FACTORIAL HepG2 Assay for human Paired Box 6 (PAX6) (AID 2282956). The note with it: HepG2 CIS-FACTORIAL PAX6 reporter transcription, RNA readout; actives raise or lower the signal. In short, it runs like this: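 Values derive from bidirectional curve fitting of reporter mRNA signal relative to DMSO. HepG2 cells bearing transfected cis-regulated MRTUs were exposed for 24 h; transcripts were read by RT-PCR and capillary electrophoresis.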

Test [20] is described as follows: ATG_PXRE_CIS: Attagene CIS-FACTORIAL HepG2 Assay for human Pregnane X Receptor Element (PXRE) (AID 2282957). The note with it: HepG2 Attagene CIS-FACTORIAL PXRE reporter, mRNA; actives raise or lower the signal. In short, it runs like this:
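Fluorescent capillary electrophoresis of amplified reporter cDNA gave the signal, collected 24 h after dosing HepG2 cells that held transfected cis-element reporter constructs.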

Consider four compounds from PubChem BioAssay (EPA / NIEHS).

Active and inactive are the calls of the source. Rule for the calls: active = hit-call score of the fitted dose curve at least 0.9, where 1 is the maximum; inactive = score below 0.9.

Chain of Paired box protein Pax-6 (Homo sapiens) (P26367 whole entry, looked up): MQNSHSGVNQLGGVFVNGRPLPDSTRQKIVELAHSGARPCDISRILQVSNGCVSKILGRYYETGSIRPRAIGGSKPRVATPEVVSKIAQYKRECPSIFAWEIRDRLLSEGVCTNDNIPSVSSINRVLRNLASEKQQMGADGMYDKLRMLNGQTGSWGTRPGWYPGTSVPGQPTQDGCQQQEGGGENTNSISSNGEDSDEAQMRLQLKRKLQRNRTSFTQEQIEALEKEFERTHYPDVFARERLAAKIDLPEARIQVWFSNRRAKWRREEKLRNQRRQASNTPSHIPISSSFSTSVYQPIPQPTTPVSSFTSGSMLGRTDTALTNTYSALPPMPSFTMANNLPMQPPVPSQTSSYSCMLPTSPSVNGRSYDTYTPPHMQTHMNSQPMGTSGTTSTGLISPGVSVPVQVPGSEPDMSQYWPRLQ
Chain of CCAAT/enhancer-binding protein beta (Homo sapiens) (P17676 whole entry, looked up): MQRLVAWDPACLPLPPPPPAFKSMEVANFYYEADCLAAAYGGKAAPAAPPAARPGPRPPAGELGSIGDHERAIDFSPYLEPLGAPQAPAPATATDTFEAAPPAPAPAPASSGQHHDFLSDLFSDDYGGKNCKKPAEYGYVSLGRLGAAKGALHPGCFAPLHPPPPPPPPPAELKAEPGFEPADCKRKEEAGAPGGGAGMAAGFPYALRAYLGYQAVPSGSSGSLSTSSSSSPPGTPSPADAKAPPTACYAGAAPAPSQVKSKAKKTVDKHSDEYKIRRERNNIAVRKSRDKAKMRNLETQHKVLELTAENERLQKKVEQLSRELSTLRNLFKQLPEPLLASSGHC
Chain of Transcription factor E2F1 (Homo sapiens) (Q01094 whole entry, looked up): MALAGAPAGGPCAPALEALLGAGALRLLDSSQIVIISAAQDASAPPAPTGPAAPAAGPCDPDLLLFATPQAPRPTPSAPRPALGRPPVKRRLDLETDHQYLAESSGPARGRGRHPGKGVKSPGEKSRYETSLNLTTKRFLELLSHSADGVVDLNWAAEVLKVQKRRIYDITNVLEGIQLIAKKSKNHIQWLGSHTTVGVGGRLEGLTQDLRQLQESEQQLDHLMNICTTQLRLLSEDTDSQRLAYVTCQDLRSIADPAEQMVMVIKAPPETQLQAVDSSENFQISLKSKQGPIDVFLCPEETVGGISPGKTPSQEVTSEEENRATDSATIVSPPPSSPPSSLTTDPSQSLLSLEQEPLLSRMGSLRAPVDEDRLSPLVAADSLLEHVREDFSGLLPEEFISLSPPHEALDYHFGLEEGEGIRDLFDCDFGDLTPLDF

In general, AC50 refers to the concentration at which the activity in the assay is half-maximal. As to `CN(C)CCCN1c2ccccc2CCc2ccc(Cl)cc21`, the result in test [1], in [2], in test [3], in test [4], in [5] and in test [7] was inactive. The result in [8], in [9], in [10], in test [11], in test [12] and in test [13] was inactive. The result in [14], in test [15], in test [16], in [17] and in [18] was inactive. Moreover, the AC50 was 7.1 µM (active) in test [6], 11.1 µM (active) in test [19] and 5.14 µM (active) in [20].

Regarding `F[B-](F)(F)F`, the result in test [1], in [2], in test [3], in [4], in test [5] and in test [6] was inactive. For the same compound, the call in [7], in test [8], in [9], in [10], in test [11] and in [12] was inactive. In addition, the compound was called inactive in test [13], in test [14], in [15], in test [16], in test [17] and in [18]. Moreover, the compound was classed as inactive in [19] and in test [20].

On to `C[C@H]1C[C@H]2[C@@H]3CCC4=CC(=O)C=C[C@]4(C)[C@@]3(F)[C@@H](O)C[C@]2(C)[C@@]1(O)C(=O)CO`, for which the call in [1], in test [2], in test [3], in test [5], in [6] and in test [8] was inactive. The outcome in test [9], in test [10], in [12], in [13], in [14] and in [15] was inactive. For the same compound, the outcome in test [16], in [17] and in test [18] was inactive. The AC50 in test [4] is 166 µM (active); in test [7], 73.3 µM (active); in test [11] it was 100 µM (active); in test [19], 69 µM (active); in [20], 9.62 µM (active).

`Oc1ccc(Cl)cc1C1CCCC1`: the concentration at half-maximal activity (AC50) is 33.4 µM (active) in test [1]; 43.2 µM (active) in [4]; 56.6 µM (active) in test [7]; 54.7 µM (active) in test [11]; 52 µM (active) in [12]; 61.3 µM (active) in [13]. In addition, the AC50 in test [14] is 33.4 µM (active); in [15], 43.1 µM (active); in [16], 57.3 µM (active); in [19], 62.4 µM (active); in test [20], 7.76 µM (active). In addition, the result in test [2], in [3], in test [5], in test [6], in test [8] and in [9] was inactive. Besides, the compound was classed as inactive in test [10], in test [17] and in test [18].
